The record followed here is PubChem BioAssay (NCATS).

Results filed as inconclusive are left out. A number with no mark means an inactive call. The source made the active and inactive calls. Calls follow the shape of the dose curve; as a rule, active = well fitted cell-killing curve with a large enough effect; inconclusive = small, poorly fitted or top-dose-only effect; inactive = no such curve, though single readings can be large or run the other way. Positions of bridges follow the written chain, without caps; N, C: chain ends. Non-standard residues stand in square brackets, D forms with d. Residues, ends and D or L forms follow the SMILES beside them. ξ: configuration not given here. *: point of attachment. Octanoyl(6-Me) = CCC(C)CCCCC(=O)*; ξThr(3R) = C[C@@H](O)C(N)C(=O)O; dDab = NCC[C@@H](N)C(=O)O; Dab = NCC[C@H](N)C(=O)O; Cbz = O=C(OCc1ccccc1)*
Potency is read from the fitted curve at half-maximal effect.

The assay in a line: qHTS of pediatric cancer cell lines to identify multiple opportunities for drug repurposing: Primary screen for LAN-5 cells (AID 1347100). As to conditions: LAN-5 neuroblastoma viability, CellTiter-Glo luminescence, 48 h; series mostly up to 46 µM. The source says:
Drug repurposing or repositioning has been offered as a strategy for drug development in oncology programs. This approach has special potential for childhood cancers and other rare or orphan diseases, where the expected return on new drug development has been a disincentive to pharmaceuticals.
In this project we exploit the poly-pharmacology of drugs to discover new indications via phenotypic screening of a panel of 19 well-characterized cell lines derived from solid tumors seen in children and adolescents. The goal is to identify approved drugs with previously unrecognized anticancer properties that has the potential to reveal new mechanisms and biological processes involved in carcinogenesis or drug resistance. We employed a titration-based paradigm (quantitative high-throughput screening or qHTS), where all compounds were tested at multiple concentrations for their effect on cell viability. Concentration-response curves (CRCs) were derived directly from the primary screen, and both potency and efficacy values were used to identify compounds with robust bioactivity profiles. We screened the NIH Chemical Genomics Center (NCGC) Pharmaceutical Collection (NPC) and Mechanism Interrogation Plate (MIPE) small molecule collections of approved and investigational compounds against these cell lines; and measured metabolically active cells after 48 hours of compound treatment as a proxy for cell viability.
Assay Submitter: Nathalia J. Martinez, National Center for Advancing Translational Sciences, National Institutes of Health, Rockville, MD, USA; email: natalia.martinez@nih.gov
[1] Shen, M et al. Quantitative high-throughput phenotypic screening of pediatric cancer cell lines identifies multiple opportunities for drug repurposing. Oncotarget 2017 Dec 19;9(4):4758-4772. PMID 29435139.
The cells were obtained from University of North Carolina (UNC), Pediatric Preclinical Testing Program (PPT), and Coriell Institute (CI).
qHTS cell viability assay:
Cells were assayed in growth media at a density of 500-1,000 cells/well. Five microliters of cells were dispensed into 1,536-well, white, solid-bottom, TC-treated plates (Greiner Bio One) using a multidrop dispenser and incubated at 37 degrees C, 5% CO2, under a humidified atmosphere for 5 hours. Twenty-three nanoliters of compounds and controls (neutral control DMSO or positive control bortezomib at final concentration of 2.3 µM) were subsequently transferred by Kalypsys pintool. For primary screens, the MIPE collection was tested at 11-point dilutions (final concentrations range from 0.78 nM to 46 µM) and the NPC collection at 8-point dilutions (final concentrations range from 0.59 nM to 46 µM). Compounds tested in follow-up screens were assayed at 11-point dilutions. Cells were incubated for 48 hours, followed by addition of 3 µL of CellTiter-Glo (Promega). After a 15 min incubation at room temperature, samples were analyzed for luminescence intensity using a ViewLux High-throughput CCD imager equipped with clear filters.
(In qHTS, concentration-response curves come from the screen itself.)
Take `O=C(C[C@@H]1CC=CCCC(=O)O[C@H](c2ccccc2)CNC1=O)NCc1ccc(Cl)cc1`: the Potency entry is “inactive”.
With `Cc1noc(-c2ccc(CSCCC(=O)O)cc2)c1NC(=O)OC(C)c1ccccc1Cl` (stereo not given), the Potency result was “inactive”.
On to `CC(C)C[C@@H](C=O)NC(=O)[C@H](CC(C)C)NC(=O)[C@H](CC(C)C)NC(=O)OCc1ccccc1` (Cbz-Leu-Leu-Leu-aldehyde), for which the Potency is 662 nM (active).
Turning to `CC(C)(O)CC[C@@H](O)[C@](C)(O)[C@H]1CC[C@@]2(O)C3=CC(=O)[C@@H]4C[C@@H](O)[C@@H](O)C[C@]4(C)[C@@H]3CC[C@]12C`, the Potency entry was “inactive”.
As to `C[C@H]1O[C@H](O[C@H]2[C@H](O)[C@@H](O)[C@@H](O[C@H]3[C@H](O)[C@@H](O)C(O)O[C@H]3CO)O[C@H]2CO)[C@H](O)[C@@H](O)[C@H]1N[C@H]1C=C(CO)[C@@H](O)[C@H](O)[C@@H]1O` (stereo not given in full), the Potency is 2350 nM (active).
As for `NC(=O)c1cccc(-c2cccc(OC(=O)NC3CCCCC3)c2)c1`, the Potency result is “inactive”.
Same read-out and setting: with `CCCCCCCCCCCCCCCC(=O)OC[C@@H](NC(=O)C(Cl)Cl)[C@H](O)c1ccc([N+](=O)[O-])cc1` the entry was “inactive”; with `O=c1ccn([C@@H]2O[C@H](CO)[C@H](O)[C@@H]2F)c(=O)[nH]1`, “inactive”.
`CN(CC(=O)N(Cc1ccc(C2CCCCC2)cc1)c1ccc(C(=O)O)c(O)c1)S(=O)(=O)c1c(F)c(F)c(F)c(F)c1F`: the Potency was 23500 nM (active).
Turning to `CCc1ccc(C(=O)Nc2cc(CN3CCN(C)CC3)cc(C(F)(F)F)c2)cc1C#Cc1cnc2ccnn2c1`, the Potency was 7430 nM (active).
On the same count and under the same terms, the same measure for `Cc1cc(O)c2c(c1)C(=O)c1cccc(O)c1C2=O`: “inactive”.
The same measure, in the same setting: the same measure for `CCC(C)CCCCC(=O)N[C@@H](CCN)C(=O)NC(C(=O)N[C@H](CCN)C(=O)N[C@@H]1CCNC(=O)C([C@@H](C)O)NC(=O)[C@@H](CCN)NC(=O)[C@@H](CCN)NC(=O)[C@@H](CC(C)C)NC(=O)[C@H](Cc2ccccc2)NC(=O)[C@H](CCN)NC1=O)[C@@H](C)O` (stereo partly drawn) ({Octanoyl(6-Me)}-[Dab][ξThr(3R)][dDab][dDab][Dab]F[dL][dDab][dDab][ξThr(3R)]; lactam 4-C): “inactive”; for `Cc1cc(-c2nnc3n2CCCCC3)c(C)n1-c1ccccc1`: “inactive”; for `c1coc(CNc2ncnc3nc[nH]c23)c1`: “inactive”.
The same measure, in the same setting: with `O=C1NC(=O)C(=Cc2ccc3nccc(-c4ccncc4)c3c2)S1` the figure was 743 nM (active).
For the compound `COc1cc(OC)cc(-c2ccc3ncc4ccc(=O)n(-c5ccc(N6CCNCC6)c(C(F)(F)F)c5)c4c3c2)c1`, the Potency was 2640 nM (active).
Same read-out and setting: the same measure for `C=CC(=O)Nc1cccc(Nc2nc(NC3CCC(N(C)C)CC3)nc3c2ncn3C(C)C)c1` (stereo not given): 14.8 nM (active).
Take `NC(=O)Nc1sc(-c2ccc(F)cc2)cc1C(N)=O`: the Potency was 1180 nM (active).
For `CC[C@]12C=CCN3CC[C@@]4(c5cc([C@@]6(C(=O)OC)C[C@H]7C[C@@H](C(C)(F)F)CN(Cc8c6[nH]c6ccccc86)C7)c(OC)cc5N(C)[C@H]4[C@@](O)(C(=O)OC)[C@H]1OC(C)=O)[C@@H]32`, the Potency was 5.3 nM (active).
Turning to `CC(=O)OCC(=O)[C@@]12N=C(C)O[C@H]1C[C@H]1[C@@H]3CCC4=CC(=O)C=C[C@]4(C)[C@@H]3[C@@H](O)C[C@@]12C`, the Potency entry is “inactive”.
With `Cc1cn([C@@H]2O[C@H](CO)[C@@H](O)[C@H]2F)c(=O)[nH]c1=O`, the Potency result is “inactive”.
Turning to `C[C@H]1[C@@H](OC(=O)CCC(=O)O)O[C@@H]2O[C@@]3(C)CC[C@@H]4[C@H](C)CC[C@@H]1[C@@]24OO3`, the Potency was 3320 nM (active).
On the same count and under the same terms, with `O=C(CCCCCCC(=O)Nc1cccnc1)NO` the figure was 2640 nM (active).
Take `CCN1CCN(C(=O)N[C@H](C(=O)N[C@@H]2C(=O)N3C(C(=O)O)=C(CSc4nnnn4C)CS[C@@H]23)c2ccc(O)cc2)C(=O)C1=O`: the activity change, negative = cytotoxic is -3.47% [at 9.22 µM].
For `C=C(C)[C@@H]1CC[C@]2(C(=O)O)CC[C@]3(C)[C@H](CC[C@@H]4[C@@]5(C)CC[C@H](O)C(C)(C)[C@@H]5CC[C@]43C)[C@@H]12`, the Potency result is “inactive”.
On the same count and under the same terms, the same measure for `CC(C)N1[N]C(=C2C=c3cc(O)ccc3=N2)c2c(N)ncnc21`: 5900 nM (active); for `Cc1cnc(Nc2ccc(N3CCN(C)CC3)cc2)nc1Nc1cccc(S(=O)(=O)NC(C)(C)C)c1`: 743 nM (active).
As to `O=C(C=CC=Cc1ccc2c(c1)OCO2)N1CCCCC1`, the Potency result is “inactive”.
On the same count and under the same terms, the same measure for `Cn1cc(-c2cnn3c(N)c(Br)c([C@H]4CCCNC4)nc23)cn1`: 743 nM (active); for `CCCCOc1ccc(C(=O)Nc2ccc(F)cc2F)cc1`: “inactive”.
Same read-out and setting: the same measure for `CNC(=O)c1cccc(-c2ccc3c(N4CCOC[C@H]4C)nc(N4CCOC[C@H]4C)nc3n2)c1`: 4180 nM (active); for `CN(C)CCN1C(=O)c2cccc3cc(N)cc(c23)C1=O`: 2960 nM (active); for `C[C@H](NC(=O)C(C#N)=Cc1cccc(Br)n1)c1ccccc1`: 16600 nM (active).
Still for that read-out and setting: the same measure for `COC(=O)C=CC(=O)OC`: “inactive”; for `CC(C(C)N1CC(=O)NC(=O)C1)N1CC(=O)NC(=O)C1` (stereo not given): 743 nM (active); for `CC(=O)N[C@@H]1[C@H](O[C@@H]2c3ccc(c(Cl)c3)Oc3cc4cc(c3O[C@H]3O[C@H](CO)[C@@H](O)[C@H](O)[C@H]3NC(=O)CCCCCCCC(C)C)Oc3ccc(cc3Cl)C[C@H]3NC(=O)[C@H](N)c5ccc(O)c(c5)Oc5cc(O)cc(c5)[C@H](NC3=O)C(=O)N[C@H]4C(=O)N[C@H]3C(=O)N[C@@H]2C(=O)N[C@@H](C(=O)O)c2cc(O)cc(O[C@H]4O[C@H](CO)[C@@H](O)[C@H](O)[C@H]4O)c2-c2cc3ccc2O)O[C@H](CO)[C@@H](O)[C@@H]1O`: “inactive”.
As to `CC(C)C[C@H](NC(=O)[C@@H](NC(=O)c1cccc(-c2ccccc2)n1)[C@@H](C)O)B(O)O`, the Potency was 33.2 nM (active).
Same read-out and setting: the same measure for `OC[C@H]1OC(O)C[C@@H](O)[C@H]1O` (stereo not given in full): “inactive”; for `CC(C)Oc1ccc(C(=O)N[C@H](CNC(=O)CN(C)C)Cc2ccc(-c3cn4cccc([C@H](C)O)c4n3)cc2)cc1Cl`: 1050 nM (active).
The same measure, in the same setting: the same measure for `CC(C)C[C@H](NC(=O)CNC(=O)c1cc(Cl)ccc1Cl)B1OC(=O)CC(CC(=O)O)(C(=O)O)O1` (stereo not given in full): 118 nM (active).
